From the supplement of paper PMC6555819

What was measured:
Experiment in all cases: PBM binding z-score (relative to random genomic background probes); higher = stronger binding; sequences stand for … in GC…GCGATTGACAGCGTAGAATGAAGG
[1] = system: RARb homodimer (NR concentration 270 nM)
In short: (§1)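 Binding buffer was PBS pH 7.4 with 2% milk, 0.02% Triton X-100, 1 mM DTT, 0.2 mg/mL BSA and 0.4 mg/ml salmon testes DNA. In it, ligand-free nuclear receptor dimers were incubated 1 h on custom Agilent 4×180K protein-binding microarrays carrying double-stranded probes. Antibodies against each partner (one per run) detected binding, and z-scores were calculated against random background probes after regression normalization of scanned fluorescence.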

[2] = system: RARg:RXRa (NR concentration 270 nM, RXRa partner concentration 90 nM)
In short: as §1

[3] = system: RARg homodimer (NR concentration 270 nM)
In short: as §1

[4] = system: RXRa DBDmut IVT, anti-RXR (DBD mutation: RXRa K156A/R161A, NR concentration 90 nM)
In short: as §1

[5] = system: RXRa homodimer (NR concentration 180 nM)
In short: as §1

[6] = system: THRa:RXRa (NR concentration 90 nM, RXRa partner concentration 90 nM)
In short: as §1

[7] = system: THRa homodimer (NR concentration 90 nM)
In short: as §1

[8] = system: VDR homodimer (NR concentration 270 nM)
In short: as §1

Sequence	PBM binding z-score [1]	PBM binding z-score [2]	PBM binding z-score [3]	PBM binding z-score [4]	PBM binding z-score [5]	PBM binding z-score [6]	PBM binding z-score [7]	PBM binding z-score [8]
ATCGAAAGGTCGACAAGGTGAGTATACACCGTTT	3.01	4.25	3.99	0.788	4.36	3.65	0.513	0.835
GATACAGGGTCACGGCCAGAGTACGCGTATTGAT	3.98	6.54	6.18	2.92	7.78	4.17	2.03	3.26
AATACAGGGGCATCGTAGGCCAGAGTACGCACAG	1.13	0.978	1.23	0.834	0.784	2.47	-0.358	1.15
TCTCGTAGGACACGAAGGTCAGAGCTTTCCAGAG	3.42	2.46	2.96	0.604	1.63	1.98	0.187	0.463
TTACCAAGGTGAGCTGCGGTCGTTGATCCAACTC	0.677	0.0521	0.0746	-0.731	0.198	2.28	0.255	-0.523
GCGACTGGGACATCAGCAGGTTACCATAACTTAA	0.428	-0.00527	0.0107	-0.5	0.176	0.674	0.0254	-0.459
AGTCAAAGTTCACTAGGTAGCGTAAGATTCAGCT	3.47	4.95	5.68	4.01	3.68	1.66	-0.346	3.7
GCTTGTAGATCAAGTTTAAGAAAGACTAAGCTAA	-0.242	-0.195	-0.0872	0.649	-0.236	-0.0932	-0.618	0.27
AGTCAAAGTTCATCTAGGTAACGTAAGATATGCT	4.07	5.59	6.2	4.76	4.97	3.05	0.224	4.94
TGAATGCGGTTATAAGATCAGGGAACGTTGCAAA	-0.46	0.175	0.239	-0.906	-0.0523	-0.183	-0.559	-0.171
CCTCGGAGGACAACAGGAGGTCTGAGCTGCCAGA	0.507	0.123	0.881	-0.213	-0.493	0.56	-0.246	-0.289
GCTGCTGGGTCAACTGATGGTCAGCTAAAGCTCG	3.36	5.04	4.22	1.22	3.13	2.41	0.228	-0.125
TCATAAAGGTAAAAGGTGAAAGTCGGTGTGGTAA	2.25	2.87	1.28	1.94	4.16	2.34	0.408	0.435
GCAGACAGGTGAAACGCAGGTCACTCAGGGTGGC	3.35	5.21	2.47	-0.32	2.43	3.6	0.663	0.199
AGTCAAAGATCACTAGGTAACGTAAGATTCAGCT	-0.307	0.422	0.489	-0.0538	0.356	0.378	-0.116	-0.051
CGAACTAGTTCATCCAGGACAGTGAATACATTGA	0.846	1.12	1.39	3.28	0.593	2.23	1.07	3.24
CAAACTAGGTCAATAGGTCAAAGTCCGCTTCCCG	5.26	7.95	6.55	2.03	6.54	3.62	1.05	2.03
ATCTCTAGGTAAAGATAGTTCAGTGATTGCAAAT	1.2	0.619	0.722	0.503	0.395	0.879	0.445	0.789
TCTAGCAGGCCAGACGGTCACTCAAGAGGTACGG	1.12	0.224	0.8	-0.226	0.291	-0.447	-0.799	-1.01

Sequence	PBM binding z-score [1]	PBM binding z-score [2]	PBM binding z-score [3]	PBM binding z-score [4]	PBM binding z-score [5]	PBM binding z-score [6]	PBM binding z-score [7]	PBM binding z-score [8]
GCGACTGGGGCATCCGCAGGTTACCATAACTTAA	0.945	1.31	0.446	0.00577	0.41	1.21	-0.198	-0.454
CAGCCTATGTCAGGGCCAGTATAGGAGGAACGTT	0.243	0.116	0.219	-0.685	-0.248	-0.329	-0.168	-0.529
CAAACTAGGTCAAGAGGTCAAAATCCGCTTCCCG	5.66	7.74	7.02	2.42	7.25	4.55	2.33	3.18
TCTTGTAGATCAAAGGTTAAGGAAGCCGAAGCCT	1.55	1.85	0.852	0.63	3.15	1.39	-0.169	-0.0198
CCTACTGGGCCAAAAAGGTCAATGATGCCGATAA	4.77	4.33	4.09	-0.0473	4.06	3.06	0.77	0.956
ATCGAAAGGTCGTGATGTGAGTATACAGAAAGGC	2.33	3.91	3.35	1.1	4.56	2.34	0.0191	0.997
AGTTAAAGTTCACTAGGTAACGTAAGATTCAGCT	3.53	4.38	4.95	3.86	3.07	1.92	0.252	3.22
ATAAGTAGGTTACATCCGGGTCATTCAGGCTATG	2.83	3.41	2.17	1.37	3.12	3.72	2.7	3.19
TAGCCTAGCTCATGGGCCAGTATACCACGCGAAC	-0.141	-0.422	-0.314	-1.22	-0.408	-0.643	-0.48	-0.464
GCTAGCAGGCCATTTGGGTCGCTCAATGACGGGC	-0.128	-0.381	-0.146	-0.286	-0.42	-0.00184	-0.914	-0.635
CCAGACAGGTGACAAGGTAACTCAGCCTCGATTA	0.759	0.862	0.728	0.06	0.446	1.24	0.784	-0.45
GGAACGAGGACATTCGAGTTGATAGCATGGCGAT	-0.261	0.285	0.773	2.25	0.11	2.2	0.823	1.65
CCTACTTGGCCAAAAAGGTCATTGATGCCGATAA	4.05	4.68	4.19	1.55	5.15	3.18	1.06	3.04
CCGACTGGGGCATAAGGTTTCCATAAGCCAGCCC	-0.165	-0.272	-0.139	-0.156	-0.0441	-7.82e-06	-0.206	-0.137
GATGCAGGGTCAAGGCCAGAGTACGCGTATTGAT	3.44	5.2	4.79	1.98	5.72	3.46	0.878	1.78
AGAATTAGGTTATTAAGATCAGGGAATTGCGGTC	0.844	0.403	0.569	0.599	0.275	0.913	0.502	0.494
TCTATTAGTGGAAGGGCAACCGACGAGTCCGTTT	1.21	0.443	0.673	1.28	0.619	0.13	0.0131	1.3
CGTCCAAGGTCAGCAGGTCAGTGACAGCGACGTG	5.12	6.43	7.03	2.63	5.26	3.87	2.43	2.08
CCTCGGAGGACAGAAGGTCAGGGCTGTCCGCTTT	3.88	3.67	3.54	-0.126	2.22	2.35	0.202	0.107

Sequence	PBM binding z-score [1]	PBM binding z-score [2]	PBM binding z-score [3]	PBM binding z-score [4]	PBM binding z-score [5]	PBM binding z-score [6]	PBM binding z-score [7]	PBM binding z-score [8]
CCTGGTTGGTCAGGAGGTCACACACCGGATATGA	4.02	4.98	4.31	0.0446	4.57	3.37	2.1	2.44
TTACCATGGTGAAGGTCGTTGATCCCTCTGTAGA	0.835	0.184	-0.00813	-0.163	1.07	0.611	-0.36	0.502
CGAGCTAGGTCATTGACAGGACAGTGAATAGTAA	2.77	4.67	4.49	2.43	2.37	2.7	0.527	1.23
CGTCAAAGTTCAACTAAGGTAACCTAAAGCACGC	4.36	6.08	6.64	4.81	4.92	5.31	2.1	4.48
AGAACGAAGGCAATGAGTTGATAGCACGGGTGGC	-1.03	-0.228	-0.122	-0.299	-0.105	-0.732	-1.11	-0.223
CGTCCAAGGTCAAGGTCAGTGTAAGAGACTCGAA	4.82	6.56	7.36	3.69	6.28	4.39	3.57	3.32
GCGACTGGGGCATCAGCAGGTTATCATAACTTAA	0.979	0.933	0.586	-0.0902	0.555	1.05	-0.305	-0.259
ATCGAAAGGTCGACGAGGCGAGTATACACCGTTT	2.61	4.06	3.74	1.28	4.22	2.48	-0.128	0.605
TCTCGGAGGACACGAAAGGTCATAGCTCGACATC	4.89	5.58	5.34	1.71	5.3	4.24	2.12	2.67
GGCACGAGGGCAAAGTTGATAGCATCTGTCGACG	1.26	2.26	1.99	2.39	2.19	1.33	-0.552	1.29
GATACAGGGTCAGCTAGAGGCCATAGTATGGAAA	3.52	6.77	4.83	1.57	3.96	3.29	0.486	1.33
CGAACGTGGGCATGAGTTGATAGCAAATGCCGAT	-0.844	-0.563	-0.218	0.0414	-0.376	-0.695	-1.12	-0.195
CCTAGTTGGTCTGGAGGTCACACACCGGATATGA	4.22	4.49	3.84	0.895	4.63	3.67	2.69	2.97
TCATATAGGTATTACAGGTGAAAGTCGGCATCTA	0.804	0.652	0.438	1.81	1.35	0.854	0.684	0.524
ATCTCTAGGTAAGACTCAGTTTAGTGAAGAACGC	0.134	0.228	0.235	0.443	-0.191	0.364	0.619	0.252
TCATATAGGTAAAGGTGGAAGTCGAACGATATGA	0.0636	0.544	0.404	1.02	0.958	-0.14	-0.387	0.109
CCTAGCAGGGCAGGGTCACTCAAGCATTTCGCTT	3.05	3.61	3.01	0.33	4.08	2.8	0.567	1.75
TTACCTAGGTGAGCTGAGGTCGTTGATCCAACTC	1.32	0.757	0.325	0.055	1.01	4.18	2.11	1.73
